Test results as given in PubChem BioAssay (NCATS).
Inconclusive results are not listed. The source made the active and inactive calls. Calls come from the whole dose curve; as a rule, active = well fitted activation curve with a large enough effect in the main read-out, with a control signal flat (not every such curve was filed as active); inconclusive = small, poorly fitted or top-dose-only effect, or effect the other way, or a change in a side signal; inactive = flat fitted curve, though single readings scatter.

Molecular target: 3',5'-cyclic-AMP phosphodiesterase 4B (Homo sapiens) (UniProt Q07343)
Experiment: qHTS Assay for Inhibitors of PDE-IV (AID 607)
Conditions: HEK293 ACTOne CNG channel cells, membrane potential fluorescence; series mostly up to 22.9 µM
Text: NIH Chemical Genomics Center [NCGC]
NIH Molecular Libraries Screening Centers Network [MLSCN]
The cyclic nucleotide phosphodiesterases (PDEs) are proteins that catalyze hydrolysis of 3', 5'-cyclic nucleotides, such as cyclic adenosine monophosphate (cAMP) and cyclic guanosine monophosphate (cGMP), to their corresponding 5'-nucleotide monophosphates. These enzymes play an important role in controlling cellular concentrations of cyclic nucleotides and have a central role in a variety of intracellular signaling events. cAMP PDEs are emerging as a promising class of drug targets in asthma and cardiovascular disease therapeutic areas.
There are no commercially available cell-based screening assays for PDE inhibitors: currently biochemical assays are done using pure substrates (cAMP or cGMP) and purified recombinant PDE enzymes. As with other biochemical screens on intracellular targets, false positives and false negatives may result from issues involving cell membrane permeability, cellular metabolism, and the like.
Here we report the development of a cell-based screening assay for cAMP phosphodiesterase (PDE) inhibitors. The assay is based on the BD ACTOne# technology (BD Biosciences) which utilizes a modified cyclic nucleotide-gated channel (CNG) to monitor intracellular cAMP changes in live cells. The CNG channel is localized on the plasma membrane, and opens when the intracellular cAMP level increases, resulting in ion flux and cell membrane depolarization. The influx of cations through the CNG channel can be quantified using membrane potential (MP) dyes. We modified the BD ACTOne technology to allow the detection of PDE inhibitors, and performed an inhibitor screen for PDE-IV, which is expressed endogenously in HEK293 cells. We optimized this assay in homogeneous 1536-well plate assay format for high throughput screening.
NCGC Assay Protocol Summary:
The medium contained 10% FBS (Invitrogen), 2 mM L-glutamine, and 250 ug/ml G418 (Cellgro) and 1 ug/ml puromycin (Clontech). ACTOneTM parental cells (BD Biosciences) were maintained in the same medium without puromycin.
The activity of the CNG channel was measured by BD ACTOneTM membrane potential dye kit (BD Biosciences). Forskolin, a positive control for cAMP activation and RO 20-1724, a PDE inhibitor, were both purchased from Sigma and solublized in DMSO.
Sequence,Parameter,Value,Description
1,Reagent,3 uL,1000 cells/well 1536 TC treated Black plate
3,Compound,0.5 uL,Kalypsys dispense RO 20-1724 100 uM final [A]
4,Reagent,3 uL,BD membrane potential dye
6,Compound,23 nL,Final concentration was 0.7nM to 22.9uM
8,Detector,EX 535 / EM 590 [B],Envision
Footnotes: [A] The stock 2 mM RO 20-1724 PDE inhibitor was made in 10 % DMSO. Parental cell line received 10 uM forskolin + 100 uM RO. [B] Envsion settings: Bottom Excitation 535/20 nm top emission 590/20, gain of 150 and 5 flashes per well.
Keywords: PDE, PDE-IV, cytotoxicity, flourescence, MLSMR, MLSCN, NIH Roadmap, qHTS, NCGC

3',5'-cyclic-AMP phosphodiesterase 4B (Homo sapiens), sequence (Q07343 whole entry, looked up): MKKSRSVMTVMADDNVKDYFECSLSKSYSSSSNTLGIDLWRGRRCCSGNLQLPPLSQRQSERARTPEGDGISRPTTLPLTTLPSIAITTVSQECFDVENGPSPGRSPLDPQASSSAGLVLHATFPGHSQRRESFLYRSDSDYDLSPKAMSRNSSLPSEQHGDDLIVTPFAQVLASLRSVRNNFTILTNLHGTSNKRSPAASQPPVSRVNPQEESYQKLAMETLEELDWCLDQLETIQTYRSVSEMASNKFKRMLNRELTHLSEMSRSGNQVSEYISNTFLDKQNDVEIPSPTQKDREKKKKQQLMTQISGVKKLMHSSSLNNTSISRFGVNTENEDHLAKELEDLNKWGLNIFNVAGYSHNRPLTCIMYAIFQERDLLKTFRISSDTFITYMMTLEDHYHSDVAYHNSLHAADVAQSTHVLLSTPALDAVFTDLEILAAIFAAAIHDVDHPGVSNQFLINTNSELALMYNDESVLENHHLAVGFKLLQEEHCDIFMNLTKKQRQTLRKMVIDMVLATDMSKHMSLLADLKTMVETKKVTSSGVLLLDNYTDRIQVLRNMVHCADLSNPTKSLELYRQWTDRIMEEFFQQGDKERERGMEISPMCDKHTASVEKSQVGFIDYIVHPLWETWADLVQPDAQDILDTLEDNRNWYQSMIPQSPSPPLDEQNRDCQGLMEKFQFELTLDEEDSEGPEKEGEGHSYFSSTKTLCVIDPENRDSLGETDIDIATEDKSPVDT

| SMILES | outcome |
| --- | --- |
| Cc1ccc(NC(=[OH+])c2cc3ccccc3cc2O)c(C)c1.Cc1ccc(NC(=[OH+])c2cc3ccccc3cc2O)c(C)c1.[Ni] | inactive |
| CN(C)CS/C(N)=N/[C@H](O)C(Cl)(Cl)Cl | inactive |
| N#Cc1cccc(NC(=O)N2CCCC3(CCN(C(=O)Oc4ccccc4)CC3)C2)c1 | inactive |
| COc1cc2c(cc1OC)[C@]13CC[N@+]4(C)CC5=CCO[C@H]6CC(=O)N2[C@@H]1[C@@H]6[C@@H]5C[C@]34O | inactive |
| C[C@@H]1O[C@H](OC2[C@@H](O)[C@H](O)C(O)[C@H](O)[C@H]2O)[C@@H](N)C[C@@H]1N=C(N)C(=O)O (stereo not given in full) | inactive |
| O=C(Oc1ccc(S(=O)(=O)F)cc1F)c1ccccc1Cl | inactive |
| N[C@H](Cc1ccc2oc3cc(=O)c4ccccc4c-3nc2c1)C(=O)O | inactive |
| N[C@@H](CSC1c2ccccc2-c2ccccc21)C(=O)O | inactive |
| COc1cc([C@@H](O)CN)ccc1O | inactive |
| O=C1N[C@@]2(CN3CCC2CC3)C(=O)N1CN(Cc1ccccc1)c1ccccc1 | inactive |
| CC[C@@](O)(C(=O)O)c1cc2n(c(=O)c1CO)Cc1cc3ccccc3nc1-2 | inactive |
| NC(CCl)=N[C@H]1CN2CCC1CC2 | inactive |
| CC(C)[C@@H](Br)C(=O)NCC(=O)O | inactive |
| COc1cc2c3cc1Oc1c(O)c(OC)cc4c1[C@@H](Cc1ccc(cc1)Oc1cc(ccc1O)C[C@H]3N(C)CC2)N(C)CC4 | inactive |
| O=C(O)[C@H]1[O][Sb][O][C@@H](C(=O)O)C1O (stereo not given in full) | inactive |
| CC(C)CNCCc1ccccn1 | inactive |
| COC(=O)[C@H]1C(=O)[C@H](C(=O)OC)[C@@H]2CC[C@H]1N2C | inactive |
| COc1ccc2c(c1O)-c1cccc3c1[C@H](C2)N(C)CC3 | inactive |
| C[C@@]12CC[C@H]3[C@@H](CC=C4C[C@H](OS(=O)(=O)O)CC[C@]43C)[C@H]1CCC2=O | inactive |
| COc1cc2c(cc1OC)[C@@]13CCN4C=C5CCO[C@H]6CC(=O)N2[C@@H]1[C@@H]6[C@H]5C[C@H]43 | inactive |

| SMILES | outcome |
| --- | --- |
| C[C@]12CC[C@H](O)C[C@@H]1CC[C@H]1[C@H]2CC[C@]2(C)[C@H](C(=O)CO)CC[C@@H]12 | inactive |
| CN1C[C@@H](CS(=O)(=O)N(C)C)C[C@H]2c3cccc4c3c(cn4C)C[C@@H]21 | inactive |
| O=[As](O)(O)c1ccc(Cc2ccc([As](=O)(O)O)cc2)cc1 | inactive |
| Oc1ccc2c3c1O[C@@H]1c4[nH]c5c(c4C[C@@]4(O)[C@@H](C2)N(CC2CC2)CC[C@]314)C[C@]1(O)[C@@H]2Cc3ccc(O)c4c3[C@@]1(CCN2CC1CC1)[C@H]5O4 | inactive |
| O=[N+]([O-])c1cc(-c2ccc([As](=O)(O)O)cc2)ccc1[As](=O)(O)O | inactive |
| N#CS.N=C=S.N=C=S.[Cu].[NH2-].[NH2-].[NH2-].[NH2-].c1ccc2ncccc2c1 | inactive |
| CC(=O)OCC1=C(C(=O)[O-])N2C(=O)[C@@H](NC(=O)CCC[C@@H](N)C(=O)[O-])[C@@H]2SC1.[Zn+2] | inactive |
| Cc1cc[c]([Sb]2[O][C@H]([C@H](O)[C@H](O)C(=O)O)[C@@H](CO)[O]2)cc1 | inactive |
| CC(C)CC(=O)C[C@H](O)C(Cl)(Cl)Cl | inactive |
| Oc1ccc([C@H](O)[C@@H]2CCCCN2)cc1O | inactive |
| O=C(N1CCOCC1)C1(c2ccccc2)CCNCC1 | inactive |
| CCc1ccc(CCN2CCCCC2)nc1 | inactive |
| CN(C)CCCc1c[nH]c2ccccc12 | inactive |
| O=[As](O)(O)c1ccc2nc3cc([As](=O)(O)O)ccc3nc2c1 | inactive |
| Nc1nc(N)c(N=Nc2ccc([As](=O)(O)O)c(O)c2)c(N)n1 | inactive |
| CC1=C2C(=O)[C@@H]3[C@@H](CC=C4C[C@@H](O)CC[C@@]43C)[C@H]2CC[C@@]12O[C@H]1C[C@H](C)CN[C@H]1[C@@H]2C | inactive |
| CCNC(C)(C)[C@@H](SS)c1ccc(Br)cc1 | inactive |
| CC(C)C[C@H](NP(=O)(O)O[C@@H]1O[C@@H](C)[C@@H](O)[C@@H](O)[C@H]1O)C(=O)N[C@@H](Cc1c[nH]c2ccccc12)C(=O)O | inactive |
| C[C@@H]1Cc2cc3c(cc2C(c2ccc(N)cc2)=NN1)OCO3 | inactive |
| C[C@]12CN(CC[N+](C)(C)C)C[C@]1(C)[C@@H]1CC[C@@H]2O1 | inactive |
